Results filed as inconclusive are left out. The source made the active and inactive calls. Calls follow the shape of the dose curve; as a rule, active = well fitted curve in the direction sought with a large enough effect; inconclusive = small, poorly fitted or top-dose-only effect, or effect the other way, or another doubt; inactive = no such curve, though single readings can be large or run the other way.
Molecular target: Pyruvate kinase PKLR (Homo sapiens) (UniProt P30613)
Assay: Secondary LDH Assay for Activators of Human Liver Pyruvate Kinase: for Probe SAR
Details: purified hPK-L, LDH-coupled NADH fluorescence kinetic; series mostly up to 58.2 µM
Procedure, shortened: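 Kinetic LDH-coupled read-out: NADH fluorescence loss followed every 30 s for 3–6 min gave initial rates. Reaction: 10 nM human liver PK, 0.1 mM PEP, 4 mM ADP, 0.2 mM NADH, 50 mM Tris-Cl pH 8.0; activation normalised to fructose-bis-phosphate.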

Pyruvate kinase PKLR (Homo sapiens), sequence (P30613 whole entry, looked up): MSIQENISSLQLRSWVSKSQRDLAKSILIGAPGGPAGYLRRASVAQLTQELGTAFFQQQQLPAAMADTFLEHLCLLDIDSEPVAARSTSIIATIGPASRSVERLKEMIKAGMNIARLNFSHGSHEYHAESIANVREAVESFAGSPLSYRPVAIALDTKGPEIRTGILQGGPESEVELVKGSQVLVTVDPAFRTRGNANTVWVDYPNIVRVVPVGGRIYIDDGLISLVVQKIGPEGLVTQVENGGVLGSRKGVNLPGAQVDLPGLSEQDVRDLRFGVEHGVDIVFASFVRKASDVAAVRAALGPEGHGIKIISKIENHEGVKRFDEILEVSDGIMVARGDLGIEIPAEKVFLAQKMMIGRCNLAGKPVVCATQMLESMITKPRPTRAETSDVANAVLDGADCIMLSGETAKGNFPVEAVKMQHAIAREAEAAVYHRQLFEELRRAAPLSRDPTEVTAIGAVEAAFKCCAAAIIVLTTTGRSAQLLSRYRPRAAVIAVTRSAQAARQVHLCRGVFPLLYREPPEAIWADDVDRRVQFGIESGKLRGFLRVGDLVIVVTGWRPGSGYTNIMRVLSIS

outcome, inactive:
O=C1c2ccccc2C(=O)N1c1cccc(O)c1
COc1ccc(N2C(=O)c3ccccc3C2=O)cc1
O=C1c2ccccc2C(=O)N1c1cccc2ncccc12
Cc1ccc(NS(=O)(=O)c2ccc3c(c2)CCC(=O)N3)cc1C
O=C1CCc2cc(Cl)c(S(=O)(=O)Nc3ccc(Cl)c(Cl)c3)cc2N1
N#Cc1ccc(NS(=O)(=O)c2ccc3c(c2)CCC(=O)N3)cc1
O=S1(=O)N=C(Oc2cccc(Cl)c2)c2ccccc21
O=C1CCc2cc(S(=O)(=O)Nc3cc(F)cc(Cl)c3)c(F)cc2N1
COc1ccc(OC2=NS(=O)(=O)c3ccccc32)cc1
CC(=O)Nc1ccc(S(=O)(=O)Nc2ccc(C)c(C)c2)cc1
O=C1CCc2cc(S(=O)(=O)Nc3ccccc3-c3ccccc3)ccc2N1
Cc1cc2c(s1)c1cnn(Cc3ccccc3F)c(=O)c1n2C
CC(=O)Nc1cccc(S(=O)(=O)Nc2ccc(C)c(C)c2)c1
COc1cccc(N2C(=O)c3ccccc3C2=O)n1
COc1cccc(Cn2ncc3c4sc(S(C)=O)cc4n(C)c3c2=O)c1 (stereo not given)
O=C1c2ccccc2C(=O)N1c1ncccc1O
Cc1cc(N2C(=O)c3ccccc3C2=O)no1
CNc1cccc(S(=O)(=O)N2CCCN(S(=O)(=O)c3ccc4c(c3)OCCO4)CC2)c1
CSc1cc2c(s1)c1cnn(Cc3cccc(O)c3)c(=O)c1n2C
Cc1ccc(Cl)cc1NS(=O)(=O)c1cc2c(cc1F)NC(=O)CC2
O=C1c2ccccc2C(=O)N1c1cccc(Cl)c1
O=C1c2ccccc2C(=O)N1c1cnc2ccccc2c1
COc1ccc(S(=O)(=O)Nc2ccc(C)c(C)c2)cc1
COc1cccc(N2C(=O)c3ccccc3C2=O)c1
O=S1(=O)N=C(Oc2ccccc2)c2ccccc21
